{
  "source": "ChEMBL document CHEMBL3988442",
  "about": "“University of Dundee, Small-Polar-MMV Screening Library” (2021)",
  "data": [
    {"target": "Shiga toxin 2 (Escherichia coli O157:H7) (UniProt P09385+P09386)", "test": "E. coli 0.157:H7 Shiga Toxin SOP - stx2 screening assay", "format": "functional", "set-up": "scale not given: direction of the effect not stated beside the values", "details": "30 µM", "units": {"Percent Effect": "%"}, "values": [
      {"molecule": "COCCN1CCN(C(=O)C2CC=CC2)Cc2cccnc21", "Percent Effect": -23.9},
      {"molecule": "Cc1cccc(-c2[nH]ncc2CNCC2CCN(CC(C)O)CC2)c1", "note": "(stereo not given)", "Percent Effect": 20.1},
      {"molecule": "O=C(Cc1ccccc1F)N1C[C@@H]2COC[C@]2(COc2cccnc2)C1", "Percent Effect": 3.35},
      {"molecule": "Cc1nnc(NC(=O)NCc2cccnc2N(C)C)s1", "Percent Effect": -16.1},
      {"molecule": "COCc1nc(CNC2CCSCC2)no1", "Percent Effect": 9.42},
      {"molecule": "Cc1nc([C@@H]2C[C@@H]3CCN(C(=O)c4occc4C)C[C@H]3O2)no1", "Percent Effect": -14.5},
      {"molecule": "CCn1cc(CN2CCCn3nc(CNC(=O)C4CCC4)cc3C2)cn1", "Percent Effect": -31},
      {"molecule": "Cc1ccc(C(=O)N2CCN(CCC(C)(C)C)CC2)c(=O)[nH]1", "Percent Effect": 1.57},
      {"molecule": "Cc1oc(C)c(C(=O)NCc2cccc(NC(=O)CN(C)C)c2)c1C", "Percent Effect": -39.7},
      {"molecule": "CN(CC(=O)N1CCCC1Cn1cccn1)C1CC1", "note": "(stereo not given)", "Percent Effect": 12.6},
      {"molecule": "CCn1ccnc1CN1CCCN(C(=O)c2sccc2C#N)CC1", "Percent Effect": 2.81},
      {"molecule": "Cc1cc(CN2CC[C@H]3C[C@H](C(=O)N4CCC(C)CC4)O[C@H]3C2)no1", "Percent Effect": 0.444},
      {"molecule": "Cc1[nH]c2ccccc2c1-c1ccnc(NCCN2CCOCC2)n1", "Percent Effect": -44.9},
      {"molecule": "c1cnnc(N2CCCC2CNc2nc3ccccc3o2)c1", "note": "(stereo not given)", "Percent Effect": -10.1},
      {"molecule": "COc1ccc(NC(=O)Cn2nc(C)ccc2=O)cc1OC", "Percent Effect": -5.66},
      {"molecule": "c1cnn(CCNCc2csc(-c3ccsc3)n2)c1", "Percent Effect": -113},
      {"molecule": "c1ccc2sc(N3CCOC(Cn4cccn4)C3)nc2c1", "note": "(stereo not given)", "Percent Effect": 12.4},
      {"molecule": "Cn1nc2c(cc1=O)CN(CC(=O)Nc1ccc(Cl)cn1)CC2", "Percent Effect": -4.57},
      {"molecule": "CNS(=O)(=O)c1cccc(CNc2cc(C(F)(F)F)ccn2)c1", "Percent Effect": 27.2},
      {"molecule": "Cc1nc(C)n(C2CCCN(C(=O)c3ccc(NC4CC4)nc3)C2)n1", "note": "(stereo not given)", "Percent Effect": -7.5}
    ]}
  ]
}
